The full data set covers some 8,800 targets. This sample favours those with a hit. About 0.5% of all pairs of compound and target were hits.
Columns and labels:
Experiment in all cases: log2 fold change, soluble protein after heating vs DMSO (PISA); higher = thermal stabilisation; K562 lysate, 10 uM; active = over 0.2 and 3.5 SD of the protein, either way, in both replicates (recomputed)
alvocidib = compound: CN1CC[C@H](c2c(O)cc(O)c3c(=O)cc(-c4ccccc4Cl)oc23)[C@H](O)C1 [alvocidib]
How it was run: (§1)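 A 30 min treatment with 10 μM compound was applied to crude K562 extract at 1 mg/mL protein in PBS pH 7.4 with 1 mM MgCl2. Heating for 3 min spanned 48°C-58°C, after which aliquots were pooled, adjusted to 0.5% NP-40 at 4°C and spun at 21,000xg for 90 min. TMTpro 16plex LC-MS/MS of the supernatant, with channel sums equalised, gave values recorded as log-two fold change in thermal stability against solvent controls, from duplicates.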

Tubastatin A = compound: CN1CCc2c(c3ccccc3n2Cc2ccc(C(=O)NO)cc2)C1 [Tubastatin A]
How it was run: as §1

[1] = compound: CNC(=O)C1=CC=CC=C1NC2=NC(=NC=C2Cl)NC3=C(C=C(C=C3)N4CCOCC4)OC
How it was run: as §1

defactinib = compound: CNC(=O)c1ccc(Nc2ncc(C(F)(F)F)c(NCc3nccnc3N(C)S(C)(=O)=O)n2)cc1 [defactinib]
How it was run: as §1

[2] = compound: CNc1nc(-c2ccc3c(N)n[nH]c3c2)cc(N2C[C@@H](C(=O)NC3CCCCC3)CC[C@H]2C)n1
How it was run: as §1

encorafenib = compound: COC(=O)N[C@@H](C)CNc1nccc(-c2cn(C(C)C)nc2-c2cc(Cl)cc(NS(C)(=O)=O)c2F)n1 [encorafenib]
How it was run: as §1

[3] = compound: COC(=O)[C@H](CCSC)NC(=O)C1=C(C=C(C=C1)NC[C@H](CS)N)C2=CC=CC=C2
How it was run: as §1

alisertib = compound: COc1cc(Nc2ncc3c(n2)-c2ccc(Cl)cc2C(c2c(F)cccc2OC)=NC3)ccc1C(=O)O [alisertib]
How it was run: as §1

[4] = compound: COc1cc2nc(-c3cc(F)ccc3O)nc(N[C@@H]3CNC[C@H]3C(C)(C)O)c2cc1OC
How it was run: as §1

gefitinib = compound: COc1cc2ncnc(Nc3ccc(F)c(Cl)c3)c2cc1OCCCN1CCOCC1 [gefitinib]
How it was run: as §1

Measured: log2 fold change

SNRPD2 (UniProt P62316)
Chain of UniProt P62316 (P62316 whole entry, looked up): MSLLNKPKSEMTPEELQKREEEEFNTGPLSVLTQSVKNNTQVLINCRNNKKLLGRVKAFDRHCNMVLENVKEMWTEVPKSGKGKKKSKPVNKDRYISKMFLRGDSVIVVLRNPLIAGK
inactive: alvocidib -0.054 | Tubastatin A 0.027 | [1] -0.003 | defactinib -0.019 | [2] 0.021 | encorafenib 0.005 | [3] -0.027 | alisertib 0.014 | [4] 0.029 | gefitinib -0.02

SNX6, A0A0A0MRI2
inactive: alvocidib 0.076 | Tubastatin A -0.051 | [1] 0.004 | defactinib 0.008 | [2] -0.024 | encorafenib 0.007 | [3] 0.171 | alisertib -0.008 | [4] -0.003 | gefitinib -0.01

SYF2 (UniProt O95926)
Chain of UniProt O95926 (O95926 whole entry, looked up): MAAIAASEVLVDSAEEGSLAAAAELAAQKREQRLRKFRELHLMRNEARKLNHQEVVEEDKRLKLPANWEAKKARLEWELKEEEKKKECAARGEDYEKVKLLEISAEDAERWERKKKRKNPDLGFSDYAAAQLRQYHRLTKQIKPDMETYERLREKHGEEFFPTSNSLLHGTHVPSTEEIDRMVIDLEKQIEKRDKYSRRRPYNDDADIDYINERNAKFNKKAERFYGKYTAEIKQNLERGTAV
inactive: alvocidib 0.004 | Tubastatin A 0.039 | [1] 0.103 | defactinib -0.034 | [2] 0.049 | encorafenib 0.038 | [3] 0.033 | alisertib 0.018 | [4] 0.058 | gefitinib 0.038

SH3GL1 (UniProt Q99961)
Chain of UniProt Q99961 (Q99961 whole entry, looked up): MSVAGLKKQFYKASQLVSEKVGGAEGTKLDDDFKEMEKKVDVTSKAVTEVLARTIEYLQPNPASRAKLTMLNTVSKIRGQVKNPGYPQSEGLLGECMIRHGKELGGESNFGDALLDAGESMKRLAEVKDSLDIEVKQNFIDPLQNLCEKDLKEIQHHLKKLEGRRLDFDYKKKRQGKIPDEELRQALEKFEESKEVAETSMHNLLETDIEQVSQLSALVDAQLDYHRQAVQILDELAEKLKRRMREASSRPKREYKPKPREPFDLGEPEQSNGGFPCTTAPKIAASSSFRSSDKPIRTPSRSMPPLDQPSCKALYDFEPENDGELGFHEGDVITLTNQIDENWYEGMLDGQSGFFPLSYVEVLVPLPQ
inactive: alvocidib 0.017 | Tubastatin A -0.109 | [1] 0.01 | defactinib 0.03 | [2] -0.003 | encorafenib -0.02 | [3] -0.042 | alisertib -0.011 | [4] 0.009 | gefitinib 0.002

SSB (UniProt P05455)
Chain of UniProt P05455 (P05455 whole entry, looked up): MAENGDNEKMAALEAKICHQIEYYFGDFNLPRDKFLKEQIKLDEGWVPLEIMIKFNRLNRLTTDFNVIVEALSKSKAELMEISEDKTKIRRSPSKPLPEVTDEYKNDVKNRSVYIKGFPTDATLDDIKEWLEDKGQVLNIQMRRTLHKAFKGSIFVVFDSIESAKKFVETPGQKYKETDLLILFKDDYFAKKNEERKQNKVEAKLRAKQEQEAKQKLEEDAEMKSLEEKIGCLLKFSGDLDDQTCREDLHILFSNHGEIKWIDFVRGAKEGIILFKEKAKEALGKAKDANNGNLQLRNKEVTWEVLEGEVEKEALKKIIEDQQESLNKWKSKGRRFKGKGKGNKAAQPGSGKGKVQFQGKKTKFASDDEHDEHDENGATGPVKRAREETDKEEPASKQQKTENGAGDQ
inactive: alvocidib 0.057 | Tubastatin A 0.018 | [1] -0.02 | defactinib -0.019 | [2] -0.015 | encorafenib -0.029 | [3] 0.022 | alisertib -0.003 | [4] 0.002 | gefitinib -0.008

SPATS2 (UniProt Q86XZ4)
Chain of UniProt Q86XZ4 (Q86XZ4 whole entry, looked up): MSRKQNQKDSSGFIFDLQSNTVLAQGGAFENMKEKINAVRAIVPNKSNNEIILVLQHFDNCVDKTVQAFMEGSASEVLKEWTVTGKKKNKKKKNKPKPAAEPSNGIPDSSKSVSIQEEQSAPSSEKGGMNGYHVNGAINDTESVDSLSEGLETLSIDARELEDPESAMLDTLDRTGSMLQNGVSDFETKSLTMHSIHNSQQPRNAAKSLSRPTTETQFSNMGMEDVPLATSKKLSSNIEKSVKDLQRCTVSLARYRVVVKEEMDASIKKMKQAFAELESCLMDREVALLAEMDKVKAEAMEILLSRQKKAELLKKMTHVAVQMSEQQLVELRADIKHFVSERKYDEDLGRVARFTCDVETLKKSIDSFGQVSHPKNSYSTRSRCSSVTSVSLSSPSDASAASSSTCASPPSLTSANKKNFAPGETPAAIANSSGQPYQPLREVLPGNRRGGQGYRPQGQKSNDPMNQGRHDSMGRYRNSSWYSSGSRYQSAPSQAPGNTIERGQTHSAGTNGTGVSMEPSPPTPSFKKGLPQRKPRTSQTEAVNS
inactive: alvocidib 0.039 | Tubastatin A -0.075 | [1] 0.019 | defactinib 0.353 | [2] 0.036 | encorafenib 0.066 | [3] -0.195 | alisertib -0.015 | [4] -0.047 | gefitinib 0

SPIRE1 (UniProt Q08AE8)
inactive: alvocidib -0.101 | Tubastatin A 0.02 | [1] 0.038 | defactinib -0.024 | [2] 0.084 | encorafenib -0.046 | [3] -0.036 | alisertib 0.02 | [4] 0.076 | gefitinib 0.049

SPATA5L1 (UniProt Q9BVQ7)
Chain of UniProt Q9BVQ7 (Q9BVQ7 whole entry, looked up): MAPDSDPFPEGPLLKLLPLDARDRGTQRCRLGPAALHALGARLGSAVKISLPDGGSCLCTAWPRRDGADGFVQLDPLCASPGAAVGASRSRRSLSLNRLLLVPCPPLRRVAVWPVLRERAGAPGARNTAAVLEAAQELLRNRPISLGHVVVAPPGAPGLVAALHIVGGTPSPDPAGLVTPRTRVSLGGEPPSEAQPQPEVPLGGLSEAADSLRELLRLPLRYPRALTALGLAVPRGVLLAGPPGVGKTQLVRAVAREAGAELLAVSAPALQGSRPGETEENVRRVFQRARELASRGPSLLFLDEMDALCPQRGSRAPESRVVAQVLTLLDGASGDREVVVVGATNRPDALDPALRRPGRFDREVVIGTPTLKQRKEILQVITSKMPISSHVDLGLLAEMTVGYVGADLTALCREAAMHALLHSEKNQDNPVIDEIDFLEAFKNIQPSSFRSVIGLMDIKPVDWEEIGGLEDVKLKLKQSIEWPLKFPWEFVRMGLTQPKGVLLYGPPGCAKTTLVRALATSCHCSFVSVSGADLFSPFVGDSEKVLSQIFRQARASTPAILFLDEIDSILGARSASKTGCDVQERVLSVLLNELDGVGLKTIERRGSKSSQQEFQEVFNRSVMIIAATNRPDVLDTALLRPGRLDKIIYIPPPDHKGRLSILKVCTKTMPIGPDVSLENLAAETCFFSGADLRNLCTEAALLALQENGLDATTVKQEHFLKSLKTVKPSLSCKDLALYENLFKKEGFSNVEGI
inactive: alvocidib 0.022 | Tubastatin A -0.16 | [1] 0.019 | defactinib 0.036 | [2] 0.23 | encorafenib 0 | [3] -0.061 | alisertib 0.024 | [4] -0.052 | gefitinib -0.013

SLC19A1 (UniProt P41440)
Chain of UniProt P41440 (P41440 whole entry, looked up): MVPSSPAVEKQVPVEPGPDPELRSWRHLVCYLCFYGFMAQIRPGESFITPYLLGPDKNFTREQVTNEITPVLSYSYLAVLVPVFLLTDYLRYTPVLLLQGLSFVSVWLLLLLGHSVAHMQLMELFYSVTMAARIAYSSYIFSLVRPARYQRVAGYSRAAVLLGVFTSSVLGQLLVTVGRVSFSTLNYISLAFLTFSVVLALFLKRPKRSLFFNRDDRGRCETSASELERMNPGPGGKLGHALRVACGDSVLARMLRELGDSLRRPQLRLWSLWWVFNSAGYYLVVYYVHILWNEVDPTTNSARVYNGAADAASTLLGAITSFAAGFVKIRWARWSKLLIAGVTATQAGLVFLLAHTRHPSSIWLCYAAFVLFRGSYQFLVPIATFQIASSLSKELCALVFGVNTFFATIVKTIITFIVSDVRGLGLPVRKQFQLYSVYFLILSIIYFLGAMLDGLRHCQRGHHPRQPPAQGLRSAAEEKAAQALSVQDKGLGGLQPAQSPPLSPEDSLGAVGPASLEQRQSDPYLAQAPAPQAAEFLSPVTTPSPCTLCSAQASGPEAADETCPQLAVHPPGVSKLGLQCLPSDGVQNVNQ
inactive: alvocidib -0.106 | Tubastatin A 0.047 | [1] 0.025 | defactinib 0.01 | [2] 0.037 | encorafenib 0.011 | [3] -0.018 | alisertib -0.005 | [4] 0.039 | gefitinib 0.026

STK26 (UniProt Q9P289)
Chain of UniProt Q9P289 (Q9P289 whole entry, looked up): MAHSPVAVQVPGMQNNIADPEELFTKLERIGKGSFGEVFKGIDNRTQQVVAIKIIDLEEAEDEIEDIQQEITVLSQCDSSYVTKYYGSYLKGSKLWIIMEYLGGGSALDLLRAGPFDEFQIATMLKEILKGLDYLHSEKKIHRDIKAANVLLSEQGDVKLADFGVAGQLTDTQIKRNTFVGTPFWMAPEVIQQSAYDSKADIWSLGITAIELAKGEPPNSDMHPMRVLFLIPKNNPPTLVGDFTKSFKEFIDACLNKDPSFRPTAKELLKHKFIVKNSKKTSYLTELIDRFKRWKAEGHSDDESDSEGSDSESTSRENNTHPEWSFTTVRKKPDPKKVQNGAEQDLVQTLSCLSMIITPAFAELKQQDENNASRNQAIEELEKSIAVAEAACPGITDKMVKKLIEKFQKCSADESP
inactive: alvocidib 0.027 | Tubastatin A -0.041 | [1] 0.003 | defactinib 0.008 | [2] -0.06 | encorafenib 0.001 | [3] 0.009 | alisertib -0.004 | [4] 0.022 | gefitinib -0.016

STUB1 (UniProt Q9UNE7)
Chain of UniProt Q9UNE7 (Q9UNE7 whole entry, looked up): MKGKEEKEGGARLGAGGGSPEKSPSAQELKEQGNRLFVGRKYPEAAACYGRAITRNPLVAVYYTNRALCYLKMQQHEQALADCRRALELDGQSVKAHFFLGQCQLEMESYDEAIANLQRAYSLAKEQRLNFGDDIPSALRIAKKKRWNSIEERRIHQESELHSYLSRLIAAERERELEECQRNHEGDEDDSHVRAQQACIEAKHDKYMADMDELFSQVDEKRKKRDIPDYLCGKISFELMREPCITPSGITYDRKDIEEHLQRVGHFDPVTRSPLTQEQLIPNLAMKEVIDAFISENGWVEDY
inactive: alvocidib -0.012 | Tubastatin A -0.193 | [1] 0.003 | defactinib -0.029 | [2] 0.026 | encorafenib -0.025 | [3] 0.135 | alisertib 0.003 | [4] 0.007 | gefitinib -0.003

SMTN isoform 6 (UniProt P53814)
Chain of UniProt P53814 (P53814 whole entry, looked up): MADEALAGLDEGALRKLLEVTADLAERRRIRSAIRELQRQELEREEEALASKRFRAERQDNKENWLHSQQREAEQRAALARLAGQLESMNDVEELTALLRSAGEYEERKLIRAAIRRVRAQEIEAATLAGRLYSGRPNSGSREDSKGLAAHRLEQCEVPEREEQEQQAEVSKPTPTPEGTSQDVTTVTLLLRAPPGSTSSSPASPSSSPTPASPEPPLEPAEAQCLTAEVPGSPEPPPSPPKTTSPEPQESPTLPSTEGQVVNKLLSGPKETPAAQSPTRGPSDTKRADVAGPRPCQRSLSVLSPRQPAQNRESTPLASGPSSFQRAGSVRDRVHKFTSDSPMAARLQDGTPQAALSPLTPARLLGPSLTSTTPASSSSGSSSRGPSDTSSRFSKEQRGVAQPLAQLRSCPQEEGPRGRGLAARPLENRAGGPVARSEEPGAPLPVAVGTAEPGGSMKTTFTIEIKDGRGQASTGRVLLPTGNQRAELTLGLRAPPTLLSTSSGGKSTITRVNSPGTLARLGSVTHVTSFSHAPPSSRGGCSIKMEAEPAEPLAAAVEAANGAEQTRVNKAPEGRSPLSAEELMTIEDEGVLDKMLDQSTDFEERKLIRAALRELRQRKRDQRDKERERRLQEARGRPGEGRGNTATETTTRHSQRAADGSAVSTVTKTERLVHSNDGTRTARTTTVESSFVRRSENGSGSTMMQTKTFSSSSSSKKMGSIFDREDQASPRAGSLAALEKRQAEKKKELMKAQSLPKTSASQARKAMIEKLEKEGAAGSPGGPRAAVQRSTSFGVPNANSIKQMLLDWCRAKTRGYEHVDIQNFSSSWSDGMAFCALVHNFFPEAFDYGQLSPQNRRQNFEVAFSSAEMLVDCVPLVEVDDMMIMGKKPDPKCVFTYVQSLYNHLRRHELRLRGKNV
inactive: alvocidib -0.04 | Tubastatin A -0.019 | [1] 0.071 | defactinib -0.103 | [2] -0.013 | encorafenib -0.002 | [3] -0.085 | alisertib 0.055 | [4] -0.005 | gefitinib 0.005

SPR (UniProt P35270)
Chain of UniProt P35270 (P35270 whole entry, looked up): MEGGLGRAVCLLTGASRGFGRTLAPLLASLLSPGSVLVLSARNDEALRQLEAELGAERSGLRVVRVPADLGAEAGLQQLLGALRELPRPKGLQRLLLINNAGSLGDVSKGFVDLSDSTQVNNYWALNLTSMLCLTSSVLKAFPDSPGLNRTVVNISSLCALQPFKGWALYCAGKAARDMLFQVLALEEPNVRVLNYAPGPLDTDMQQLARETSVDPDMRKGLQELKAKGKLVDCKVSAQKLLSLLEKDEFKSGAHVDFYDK
inactive: alvocidib 0.164 | Tubastatin A -0.1 | [1] 0.071 | defactinib 0.019 | [2] 0.01 | encorafenib -0.097 | [3] 0.22 | alisertib 0.163 | [4] -0.017 | gefitinib -0.013

— the supplement of paper PMC10849652
